# Compound activity: PubChem, several laboratories
# Ins promoter up: MIN6 insulin promoter up-regulation. AID 1625. z-score at 5 µM. 0.3% of 190,000 active. MIN6 insulin promoter-GFP reporter, high-content imaging; stronger effect = higher value;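 active means z-score above 3 at 5 µM with at least 500 cells counted in the well; inconclusive means wells under 500 cells, flagged as cytotoxic or low count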
# L major viab: inhibitors of Leishmania major promastigote growth; Leishmania major promastigotes, resazurin fluorescence viability; inhibition, % at 10 µM; 9% of 200,000 active; in the data active means inhibition above about 50%;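 further: promastigotes grown with compound for 44 hours at 28 °C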
# bCat KO growth: beta-catenin-lacking colon tumor cell growth suppression; HCT116 beta-catenin knockout viability, CellTiter-Glo, 60 h; stronger effect = lower value; viability, % at 10 µM; 1.5% of 140,000 active; AID 818;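 active means viability at or under a set limit, the compound median less 4 SD, cut at about 6% in these data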;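 further: 0% = Hyamine 1622 control at 20 µM and 100% = untreated cell control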
# INS promoter inh: TRM-6 insulin promoter activity inhibition; inhibition, % at 2 µM; 0.9% of 130,000 active; TRM-6 cells (human fetal islet line), insulin promoter-eGFP reporter, imaging; reporter expression induced with tamoxifen;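 active means inhibition above the mean plus 3 SD, with well images judged a real hit on visual review, cut at about 60% in these data, passing the limit was not always enough; inconclusive means inhibition over the cutoff but images rejected on review; inactive means inhibition not above the cutoff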
# Autophagy mod: modulators of autophagy. MEF GFP-LC3 puncta imaging; test concentration mostly 10 µM. calls only at 10 µM (by protocol). 0.98% of 190,000 active. AID 463193;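 active means percentage of spot-positive cells more than 3 SD above its plate mean, without a fluorescence outlier flag or 80% toxicity; inconclusive means no clear call, values can overlap the other calls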;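 further: spot-positive cell cutoff set from DMSO-treated cells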
# PTEN del growth: PTEN-deleted cell growth suppression | 1.2% of 140,000 active | HCT116 PTEN-null viability, CellTiter-Glo, 60 h; stronger effect = lower value | viability, % at 10 µM | AID 827;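 active means viability at or below a set limit, 4 SD under the median of all tested compounds, cut at about 3.7% in these data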;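 further: PTEN knockout HCT116 line with beta catenin targeted HCT116 as companion control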
# Numbers without * were called inactive; i = inactive; ? = inconclusive; . = no result shown; + = active, no number; ! = a repeat was not active. A selection: hits, their analogues and other compounds. The true share with any hit is near 9.6%.
SMILES,Ins promoter up,L major viab,bCat KO growth,INS promoter inh,Autophagy mod,PTEN del growth
Cc1cc(NCc2ccccc2)nc2ccccc12,.,53.3*,57.1,-197.1,i,55.4
CC/C(=N/O)c1cnnc(SC)n1,0.08,-3.0,101.4,-22.2,i,93.8
Cc1cccc2sc(N(CCCN(C)C)C(=O)CCc3ccccc3)nc12,-0.25,24.3,1.6*,.,i,1.9*
Cc1cc2ncn(/N=C/c3ccc([N+](=O)[O-])o3)c2cc1C,.,99.1*,2.5*,-29.6,i,1.6*
COC(=O)c1cc(=O)n(Cc2ccc3c(c2)OCO3)c(=Nc2ccc(F)c(Cl)c2)s1,0.76,100.2*,2.0*,.,i,4.4
CCCn1c(CN2CCN(C)CC2)nc2ccccc21,.,-2.9,90.4,-54.2,i,92.0
COc1nc(N/N=C/c2ccc(-c3ccccc3[N+](=O)[O-])o2)nc(N2CCOCC2)n1,0.63,85.9*,78.1,36.0,i,69.7
CCOc1ccccc1CN1C(=O)c2ccccc2C1C(=O)NC(C)CC (configuration not stated),.,84.4*,92.2,-56.2,i,95.9
Cc1[nH]c2ccccc2c1C(=O)CN1CCN(C2CCCCC2)CC1,-0.47,-3.7,105.0,-3.1,i,109.7
O=C(Nc1cccc([N+](=O)[O-])c1)c1ccc2c(c1)OCCO2,0.14,51.9*,87.0,5.3,i,74.2
CCCCNCCOc1ccccc1-c1ccccc1,-0.61,97.4*,62.4,-50.0,i,61.7
COc1ccc(-c2cn(-c3ccccc3)c3[n+]2CCS3)cc1,?,85.2*!,41.7,11.4,i,40.7
COc1cc(CN2CC(C)OC(C)C2)cc(OC)c1 (configuration not stated),.,-3.8,.,7.7,i,.
Cc1cc(C)c2c(CC(=O)NCCc3ccccc3)coc2c1,-0.36,-3.4,.,-120.0,i,.
CC1S/C(=N/N=C/c2ccco2)N(Cc2ccccc2)C1=O (configuration not stated),0,.,.,.,.,.
CCO[C@H]1OC(C(=O)NCc2ccccc2)=C[C@@H](c2cn(C(C)=O)c3ccccc23)[C@@H]1CCCO,0.13,82.0*,.,.,i,.
C=CCn1c(N)c(C(=O)OC(C)CC)c2nc3ccccc3nc21 (configuration not stated),.,99.9*,92.3,-37.9,i,91.4
CCOC(=O)C1=C(SCC)c2cc3c(n2C1=O)CCCC3,.,3.7,77.3,13.3,i,76.4
CN(C)CCCN1c2ccccc2CCc2ccccc21,.,27.5,74.6,38.1,i,77.7
CCOc1ccccc1NC(=O)CC(O)(C(F)(F)F)C(F)(F)F,.,0.4,90.5,54.8,i,90.4
Cc1cccc(-c2nnc3sc(-c4ccccc4)nn23)c1,0.08,6.0,94.2,.,i,107.4
Cc1[nH]n(-c2ccccc2)c(=S)c1C=Nc1cccc([N+](=O)[O-])c1,0.33,-8.6,104.3,.,i,91.7
CCN(CC)C(=O)c1ccc2nc3ccccc3nc2c1,0.22,-4.3,42.0,-42.9,i,28.6
CCCOc1ccc(C(=O)NCCCn2ccnc2)cc1,0.23,0.3,106.7,-23.1,i,88.7
CC1=C(C(=O)OCCOC(C)C)C(c2cccnc2)C2=C(CCCC2=O)N1 (configuration not stated),-1.08,23.0,98.3,-50.0,i,109.7
SMILES,Ins promoter up,L major viab,bCat KO growth,INS promoter inh,Autophagy mod,PTEN del growth
CCN1C(=O)/C(=C/N2CCc3ccccc32)SC1=S,-1.24,-3.9,83.2,-31.6,+,78.6
Cc1ccc(NC(=O)CSc2nc3ccccc3c(=O)n2CCCN2CCCCC2)cc1C,-1.15,100.4*,1.9*,-25.7,+,2.1*
N#Cc1c(C(F)(F)F)cc(-c2ccccc2)nc1SCc1nc(N)nc(N2CCOCC2)n1,.,-3.1,60.5,-250.9,+,48.4
O=C(NCCCN1CCOCC1)c1csc2c1CCCC2,0.68,85.2*,88.6,.,i,99.5
Cc1ccc(-c2c[n+](Cc3ccc(Cl)c(Cl)c3)c3n2CCC3)cc1,?,100.2*,93.8,.,i,100.2
CC1CN(C(=O)/C=C/c2ccccc2[N+](=O)[O-])CC(C)O1 (configuration not stated),-1.69,-3.1,.,.,i,.
CN(C)c1ccc(/C=C(/C(=O)c2ccc(Cl)cc2Cl)n2cncn2)cc1,0.33,50.7*,45.4,41.4,i,37.0
COc1cccc(C(=O)C2CCCN(C/C=C/c3ccccc3OC)C2)c1 (configuration not stated),-0.1,20.3,.,.,i,.
CC1(c2ccc(OC(F)F)cc2)NC(=O)N(CC(=O)Nc2cccc(S(N)(=O)=O)c2)C1=O (configuration not stated),-0.07,.,.,.,.,.
Cc1ccccc1OCC(=O)N1CCCc2ccccc21,-0.12,53.1*,100.9,20.0,i,89.2
O=C(NCCNC(=O)c1ccco1)c1ccc(F)cc1,.,-3.2,.,-17.9,i,.
CN1CCCN(c2ccc([N+](=O)[O-])cc2)CC1,-0.62,26.5,.,.,i,.
O=C(OCc1nc2ccc(Cl)cc2n1CCO)c1ccccc1C(=O)c1ccccc1,0.22,60.2*,87.5,-35.7,i,92.3
N#CC1=C(N)N2C(=C(C#N)C13CCN(Cc1ccccc1)CC3)Nc1ccccc12,-0.23,5.7,67.5,27.0,i,66.2
CCOC(=O)CSc1nc2c(c(=O)[nH]c(=O)n2C)n1CCc1ccccc1,.,-3.4,85.9,-64.5,i,110.0
CCOc1ccc2nc(C)cc(Nc3ccc(N4CCOCC4)cc3)c2c1,-0.79,63.6*,67.8,22.2,i,60.0
COc1ccc([N+](=O)[O-])cc1N(CC(=O)NCCC1=CCCCC1)S(C)(=O)=O,0.77,70.9*,80.7,43.2,i,98.0
O=C(N/N=C/c1ccc2c(c1)OCO2)C1COc2ccccc2O1 (configuration not stated),0.06,26.9,80.9,.,i,71.5
CC(C)=CCN1CCN(CCCn2cccn2)CC1CCO (configuration not stated),.,-7.3,.,.,i,.
CN(C)S(=O)(=O)c1cccc(NC(=O)c2n[nH]c(=O)c3ccccc23)c1,-0.46,-1.1,.,.,i,.
COc1ccc(CCNC(=O)C2CCN(S(C)(=O)=O)CC2)cc1OC,-0.19,-4.5,87.9,5.3,i,89.6
O=C(N/N=C/c1cc(Br)ccc1O)C(=O)Nc1ccccc1OC(F)(F)C(F)F,-4.33,99.2*,10.3,23.3,i,11.2
CCCn1c(CC)nc([N+](=O)[O-])c1S(=O)(=O)c1ccccc1,0.66,99.7*,1.4*,30.0,i,1.2*
